Broadly, the inhibition is the change of the read-out against control, counted positive when it falls.

SMILES strings stand for the structures. Among all 2,500 compounds or so, about 1,100 (44%) were called active. So high a share suggests a set chosen from earlier hits. The list shows a part of the results. Unmarked numbers belong to inactive results.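 How the source made its calls: active means inhibition above 50% at 4 µM in the single-point screen; inactive means inhibition of 50% or less.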

This experiment can be described thus: blockers of TNF-a NF-kB luciferase induction – cell-based, HEK293T NF-kB-Luc, luminescence, selectivity assay for NOD1/NOD2 signaling inhibitor project, primary screen (AID 1852). Particulars: TNF-a induced, 14 h, at 4 µM, active compounds read high.
For the molecule `Nc1nc(CCl)nc(Nc2cccc3ccccc23)n1`, the inhibition is 44.3%.
The same measure for `CC(=O)Nc1nc(C)c(-c2csc(Nc3ccc(O)cc3)n2)s1`: 58.5% (active); for `OCCCNc1ncnc2scc(-c3ccc(Cl)cc3)c12`: 78.5% (active); for `CC1(C)CC(N2CCN(C(c3ccccc3)c3ccccc3)CC2)=CC(=[N+]2CCCCC2)C1`: 80.1% (active).
As for `O=C(/C=C/c1ccncc1)c1ccc2c(c1)OCCO2`, the figure is -1.4%; as for `Cc1ccccc1Nc1nc(N)nc(CCl)n1`, 24.8%; as for `Cc1ccc(N=Nc2ccc(O)c3ncccc23)cc1`, 96.9% (active).
As for `CC(C)n1c(SCC(=O)N2CCCCC2)nc2c1c(=O)n(C)c(=O)n2C`, the figure is 40.9%; as for `O=S1(=O)Nc2c(ccc3cccnc23)-c2ccccc21`, 104% (active).
Regarding `Cn1c(SCC(=O)N2CCCc3ccccc32)nc2ccccc2c1=O`, the inhibition is 43.4%.
As for `Cc1cc(-c2n[nH]c(=S)n2/N=C/C(Br)=C/c2ccccc2)n[nH]1`, the figure is 23.7%; as for `CN(Cc1ccccc1)S(=O)(=O)c1nnc(NC(=O)c2ccc(F)cc2)s1`, 74.3% (active); as for `C/C(=N\NC(=O)c1nnn(-c2nonc2N)c1CN(C)c1ccccc1)c1ccccc1O`, 92.8% (active).
As for `CCOC(=O)/C=C/C(=O)Nc1ccc(S(=O)(=O)N(C)c2ccccc2)cc1`, the figure is -15.6%; as for `O=[N+]([O-])c1ccc(N/N=C/c2sc(N3CCOCC3)nc2-c2ccccc2)c(S(=O)(=O)Nc2ccccc2Cl)c1`, 88.5% (active).
Take `CCn1nc(C)c(C(=O)Nc2cc(Oc3cc(C)cc(C)c3)cc([N+](=O)[O-])c2)c1C`: the inhibition was 24.6%.
`O=c1c2cc(Br)ccc2nc(-c2cccc(C(F)(F)F)c2)n1O`: the inhibition was 65% (active).
As for `COc1ccc(C(=O)c2ccccc2)c2c(O)ccc(C(=O)c3ccccc3)c12`, the figure is 53.3% (active); as for `COc1ccc(N=C2NC(=O)/C(=C/c3ccc(O)c(OC)c3)S2)cc1`, 70.8% (active); as for `CCOC(=O)c1ccc(NC(=O)c2ccc(C)c(S(=O)(=O)N3CCOCC3)c2)cc1`, 47.7%.
In the case of `Cc1ccc(/C=C2/SC(=S)N(c3ccc(S(=O)(=O)Nc4nccs4)cc3)C2=O)cc1`, the inhibition was 21%.
The same measure for `COc1ccc(N(Cc2cc3cc(OC)ccc3[nH]c2=O)S(=O)(=O)c2ccc(NC(C)=O)cc2)cc1`: 16.3%.
The same measure for `COc1ccc(CS(=O)/C(Cl)=C(/Cl)C(=O)Nc2ccc(OC)nc2)cc1` (centres undefined): 101% (active); for `C/C=C/Cn1c(SCc2ccc(C)cc2)nc2c1c(=O)[nH]c(=O)n2C`: 18.9%; for `CC(=O)Nc1ccc(SCC(=O)c2cc(C)n(Cc3cccs3)c2C)cc1`: -119%.
As for `CC(C)(C)C(=O)Nc1ccc(NC(=O)c2ccco2)nc1`, the figure is 98.2% (active); as for `COC(=O)C(=Cc1ccc(OCc2ccc([N+](=O)[O-])cc2)c(OC)c1)C(=O)OC`, 18%; as for `COc1ccc(CC(=O)Nc2ccncc2Cl)cc1`, 54% (active).
Regarding `Cc1ccc(S(=O)(=O)Nc2nc3ccccc3nc2Nc2cccc(S(=O)(=O)N3CCCC3)c2)cc1`, the inhibition was 71% (active).
The same measure for `COc1ccccc1-c1cc(C(F)(F)F)nc(S(=O)(=O)CCCC(=O)N2CCCCC2C)n1` (centres undefined): 66.8% (active); for `Cn1cnnc1Sc1ccc(/C=C/C(=O)c2ccc(O)cc2)cc1[N+](=O)[O-]`: 6.7%.
As for `NC(=O)c1nsc(C(=O)N(c2ccccc2)C(C(=O)NCc2ccc(F)cc2)c2ccco2)c1N` (centres undefined), the figure is -11.7%; as for `c1ccc(CNc2ncnc3scc(-c4cccs4)c23)nc1`, 57.5% (active); as for `CCCCN1/C(=C/c2ccc3ccccc3[n+]2CC)Sc2ccccc21`, 45.1%.
The same measure for `Cc1cccc(C)c1OCC(=O)OC/C(O)=C(\C#N)c1nc2ccccc2[nH]1`: 101% (active); for `C/C(=N\NC(=O)c1cccc(Br)c1)c1ccccn1`: 98% (active).
Take `Oc1cccc2ccc(/C=C/c3ccccc3Br)nc12`: the inhibition was 51.4% (active).
The same measure for `Cn1nccc1C(=O)NC1CCCc2c1cnn2-c1ccc(C(C)(C)C)cc1` (centres undefined): 72.8% (active).
As for `COc1ccc(C(=O)Nc2nc3ccccc3s2)c(OC)c1`, the figure is 88% (active); as for `Cc1ccc(CSc2nc(-c3ccccc3)c(C#N)c(=O)[nH]2)cc1`, -18%.
As for `CCOC(=O)N=Nc1c2ccccc2c2nc3no[nH]c3nc12`, the figure is 105% (active).
In the case of `O=C(CSCc1ccccc1Cl)N1CCN(c2ccccn2)CC1`, the inhibition is -30.9%.
As for `COCCn1c(C)cc(C(=O)CSc2nnc3ccccn23)c1C`, the inhibition was 17.3%.
The same measure for `O=C(Nc1ccc(N2CCN(C(=O)c3ccc(Cl)cc3)CC2)cc1)c1ccc2c(c1)OCCO2`: 86.8% (active); for `COc1ccccc1NS(=O)(=O)c1cccc(NC(=O)c2sc3ccccc3c2Cl)c1`: 39.2%; for `CCc1cc2c3c(c1)C(C)CC(C)(C)N3C(=O)/C2=C1\SC(=O)NC1=O` (centres undefined): 6.9%.
As for `S=C(NNc1ccnc2cc(Cl)ccc12)Nc1ccccc1Cl`, the figure is 64.6% (active); as for `COc1cccc(N=Nc2ccc3cccnc3c2O)c1`, 54.2% (active).
Take `Cc1cc(NC(=O)/C=C/c2ccc(F)cc2)n(-c2nc3ccccc3[nH]2)n1`: the inhibition was -3.9%.
The same measure for `O=C(OCn1ncc(Cl)c(Cl)c1=O)c1ccccc1Cl`: 94.2% (active).
As for `Cc1ccc(NS(=O)(=O)c2cc(NC(=O)c3ccc4c(c3)NC(=O)CS4)ccc2C)c(C)c1`, the inhibition was 3.2%.
As for `COc1ccc(-c2cc(=O)oc3c(C)c(OC(=O)c4cccs4)ccc23)cc1`, the figure is 63.9% (active).
As for `Cc1ccc(C)c(N2CCN(C(=S)Nc3ccc4nc(N5CCOCC5)cc(C)c4c3)CC2)c1`, the figure is 45.9%; as for `CCCOc1ccc(/C=N/NC(=S)Nc2ccccc2[N+](=O)[O-])c(O)c1`, 15.1%; as for `C=CCNc1ncnc2ccc(Br)cc12`, 25.1%.
As for `CCOc1cc(/C=C2\CN(C)C/C(=C\c3ccc(O)c(OCC)c3)C2=O)ccc1O`, the figure is 65.5% (active); as for `COc1ccccc1C(=O)Nc1nc2ccccc2s1`, 65.3% (active).
Take `N#Cc1c(-c2cccs2)nc(SCc2ccc(Cl)cc2)[nH]c1=O`: the inhibition is 31.4%.
As for `COc1ccc(O)c(CNn2c(-c3ccc(Br)cc3)nc3ccccc3c2=O)c1`, the figure is 12.6%.
The same measure for `C=CCNC(=S)N/N=C(\C)c1ccccn1`: 111% (active); for `CCOc1ccc(-n2c(C)c(C(C)=O)c3cc(O)ccc32)cc1`: 40.7%; for `O=C1NC(=O)/C(=C/c2ccccc2OCc2ccccc2)S1`: 16.2%.
As for `Cn1c(SC2=CS(=O)(=O)c3ccccc32)nc2ccccc21`, the figure is 56% (active); as for `Oc1c(CN2CCN(c3ccccn3)CC2)cc(Cl)c2cccnc12`, 20.4%; as for `O=C(NNC(=S)NC(=O)c1cccc([N+](=O)[O-])c1)c1ccc(Br)cc1`, -11.7%.
Consider `Cn1c(=NC(=O)CCl)sc2ccccc21`, for which the inhibition is 37.1%.
`COc1ccc(-c2[nH]ncc2-c2ccc3c(c2)OCCO3)c(O)c1`: the inhibition is 102% (active).
As for `CCC1C/C(=C\c2cc(OC)c(OC)cc2OC)C(=O)/C(=C/c2cc(OC)c(OC)cc2OC)C1` (centres undefined), the figure is 36.6%; as for `COc1ccc2cc3c(N)nn(C(=O)C4CCC(C(C)(C)C)CC4)c3nc2c1` (centres undefined), 104% (active).
The same measure for `COC(=O)c1sccc1NC(=O)CSc1ccccc1NS(=O)(=O)c1cc(Cl)ccc1Cl`: 39%.
The same measure for `CCNC(=O)/C(C#N)=C/c1c(N2CCN(c3cccc(Cl)c3)CC2)nc2c(C)cccn2c1=O`: -19.8%; for `O=C1/C(=C/c2ccc(O)c([N+](=O)[O-])c2)SC(=S)N1Cc1ccccc1`: 88.5% (active); for `COc1ccccc1-c1nc(C#N)c(N2CCN(c3cccc(Cl)c3)CC2)o1`: -20.8%.
Turning to `COc1cccc(/C=C2/SC(=S)N(CCCC(=O)Nc3ccc(O)cc3)C2=O)c1`, the inhibition is 19.5%.
As for `CCOC(=O)N1CCN(C(=O)C2CCCN(Cc3nc(-c4ccc(Cl)cc4)oc3C)C2)CC1` (centres undefined), the figure is 56.2% (active).
For `N#CCCS(=O)(=O)c1nnnn1-c1ccccc1`, the inhibition is 75.5% (active).
The same measure for `Cc1cccc2cc(/C=N/NC(=O)c3ccccc3O)c(Cl)nc12`: 63.3% (active); for `O=[N+]([O-])c1ccccc1S(=O)(=O)Nc1cccc2cccnc12`: 35%.
As for `COc1ccc(/C=C/C(=O)c2c(C)cc(C)[nH]c2=O)c2ccccc12`, the figure is 20.8%; as for `COCCN(Cc1ccccc1)C(=O)c1cc(-c2ccc(OC)c(OC)c2)nc2ccccc12`, 20%.
The same measure for `CCOc1cc(/C=C(/C#N)c2ccc(Cl)cc2)cc(Cl)c1OCC(=O)O`: 90.7% (active).
Turning to `O=C(/C=C/c1ccc2c(c1)OCO2)Nc1nc(-c2ccccc2)cs1`, the inhibition was 103% (active).
As for `COc1ccc(Cl)cc1/C=C/c1ccc2cccc(O)c2n1`, the figure is 47.4%; as for `CN(c1ccccc1)S(=O)(=O)c1ccc(C(=O)Nc2nnc(-c3ccc(F)cc3)o2)cc1`, 95% (active); as for `O=[N+]([O-])c1ccc(O)c(/C=N/NC(=S)Nc2ccc(Cl)cc2Cl)c1`, 105% (active).
As for `Cc1cccc(-c2nnc(NC(=O)c3ccc(Cl)cc3)o2)c1`, the figure is 102% (active).
As for `O=C(Nc1cccc(S(=O)(=O)N2CCCCC2)c1)c1ccccc1NS(=O)(=O)c1ccc(F)cc1`, the figure is 87% (active); as for `O=C(Nc1ccc(N2CCN(Cc3ccccc3F)CC2)cc1)c1ccc([N+](=O)[O-])o1`, 20%; as for `CC(C)(C)c1ccc(C(=O)O/N=C(\N)c2ccccn2)cc1`, 22.5%.
In the case of `CCN(CC)S(=O)(=O)c1cc(OC)ccc1N=Nc1ccc(O)c2ncccc12`, the inhibition was -1.5%.
With `Cc1ccc(N=Cc2cc(Cc3ccccc3Cl)cc([N+](=O)[O-])c2O)c(O)c1`, the inhibition is 70.8% (active).
As for `Fc1ccc(CNc2ncnc3cc(Cl)ccc23)cc1`, the figure is 39.9%.
As for `Cc1cc(Cl)c(S(=O)(=O)N2CCSCC2)cc1OCC(=O)NC1CCCCC1`, the figure is 44.2%; as for `CCOc1ccc(CCn2c(-c3ccco3)nc3ccccc3c2=O)cc1OCC`, -36.6%.

Source of the values: PubChem BioAssay AID1852 (Sanford-Burnham Center for Chemical Genomics, 2009).
